# Screening results (PubChem)
# DUSP3 inh: DUSP3 (human) phosphatase inhibition. recombinant VHR phosphatase, pNPP absorbance. P51452. inhibition, % at 13.3 µM. 290,000 tested, 0.52% active; in the data active means inhibition above about 50%
# Anthrax LF prot: blocks Bacillus anthracis lethal factor protease. P15917. multiplex microsphere protease cleavage assay, LF. inhibition, % at 10 µM. 360,000 tested, 0.12% active; further: plate controls were buffer without enzyme for full effect and enzyme alone for no effect
# Target sequence (P15917 whole entry, looked up): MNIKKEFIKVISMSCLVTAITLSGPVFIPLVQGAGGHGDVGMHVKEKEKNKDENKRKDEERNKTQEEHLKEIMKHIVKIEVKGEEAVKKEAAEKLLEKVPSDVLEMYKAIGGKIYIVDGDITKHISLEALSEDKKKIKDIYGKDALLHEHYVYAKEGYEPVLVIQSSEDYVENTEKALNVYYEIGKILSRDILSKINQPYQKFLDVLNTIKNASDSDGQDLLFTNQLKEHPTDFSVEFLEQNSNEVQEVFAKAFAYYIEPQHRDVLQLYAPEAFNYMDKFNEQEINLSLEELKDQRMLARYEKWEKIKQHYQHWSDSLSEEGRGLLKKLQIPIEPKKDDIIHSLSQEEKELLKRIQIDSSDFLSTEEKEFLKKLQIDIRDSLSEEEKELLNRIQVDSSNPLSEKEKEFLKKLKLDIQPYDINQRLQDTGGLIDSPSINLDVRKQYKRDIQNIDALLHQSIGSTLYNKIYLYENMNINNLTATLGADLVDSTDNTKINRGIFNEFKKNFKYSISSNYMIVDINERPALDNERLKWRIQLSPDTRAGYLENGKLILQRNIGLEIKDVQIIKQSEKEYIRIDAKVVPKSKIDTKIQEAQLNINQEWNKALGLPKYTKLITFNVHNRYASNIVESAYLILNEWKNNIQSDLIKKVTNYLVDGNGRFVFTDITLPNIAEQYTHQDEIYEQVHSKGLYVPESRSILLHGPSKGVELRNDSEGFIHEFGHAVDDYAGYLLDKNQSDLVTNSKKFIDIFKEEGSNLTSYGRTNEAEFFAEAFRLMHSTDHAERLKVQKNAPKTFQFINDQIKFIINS
# 3CLpro inhibitor: SARS-CoV 3CLpro protease inhibition | P0C6X7 | recombinant SARS-CoV 3CLpro, quenched FRET peptide cleavage | inhibition, % at 6 µM | 290,000 tested, 0.14% active; in the data active means inhibition above about 12%
# BoNT-A LC inh2: blocks Botulinum neurotoxin A light chain protease | AID 588499 | multiplex microsphere protease substrate cleavage, flow cytometry | 360,000 tested, 0.17% active | inhibition, % at 10 µM; further: plate controls were buffer without enzyme for full effect and enzyme alone for no effect
# BoNT-F LC inh: inhibitors of Botulinum neurotoxin F light chain protease; 360,000 tested, 0.22% active; AID 588497; inhibition, % at 10 µM; Multiplex microsphere protease cleavage assay, flow cytometry; in the data active means inhibition above about 35%, passing the limit was not always enough; inconclusive means no clear call, values can overlap the other calls; further: plate controls were buffer without enzyme for full effect and enzyme alone for no effect
# Autofluor counter: compound fluorescence in toxin protease inhibitor counterscreen; compound autofluorescence counterscreen, microsphere flow cytometry; stronger effect = higher value; fluorescence intensity (concentration not given with the values); 360,000 tested, 3.1% active; AID 624483; in the data active means fluorescence intensity above about 16000; inconclusive means no clear call, values can overlap the other calls
# The depositor's hits bear a star; ? = inconclusive; nt = no result shown. This is a sample that favours compounds with a hit; in the whole collection about 3.9% have one here. Unless noted, no stated cut-off is given here; in the data, active means inhibition above about 30%; inconclusive means no clear call, values can overlap the other calls; inactive means below that.
SMILES,DUSP3 inh,Anthrax LF prot,3CLpro inhibitor,BoNT-A LC inh2,BoNT-F LC inh,Autofluor counter
Cc1ccc(C(=O)c2c3ccc(C(F)(F)F)cc3[n+]([O-])n2CCCC(N)=O)cc1,nt,2,nt,0,-3,3860
COc1ccc(OC)c(NC(=O)Nc2nnc(COCCO)s2)c1,nt,2,nt,0,4,3792
COc1ccc(C(=O)CC2OC(=O)c3ccccc32)cc1OC (stereo not given),3,-2,-2,?,0,21822*
COc1cc(/C=N/NC(=O)CCC(=O)Nc2ccc(C)cc2)ccc1O,52*,1,0,1,-2,2051
COc1ccc(N2CCN(/C(=N\S(=O)(=O)c3ccc(C)cc3)Nc3nc(C)cc(C)n3)CC2)cc1,24,-3,-1,2,0,19034*
Cc1nnc(SCC(=O)N2c3ccccc3CC2C)[nH]c1=O (stereo not given),6,2,4,1,6,3289
O=C(COC(=O)c1ccc[nH]c1=O)NC1CCCCC1,9,-6,1,0,-2,4318
C[C@H](CO)N1C[C@H](C)[C@@H](CN(C)Cc2ccncc2)Oc2ccc(NC(=O)CCCCCC(=O)Nc3ccccc3N)cc2C1=O,nt,-2,nt,0,3,3893
CCCCc1ccc(Nc2nc(CCC)cc(=O)[nH]2)cc1,-1,0,2,0,-7,2387
CCN(CC)c1ccc2nc3ccc(N)cc3[n+](-c3ccccc3)c2c1,nt,1,nt,34*,-40,3078
C=CCNC(=O)c1ccc(CSc2nc3ccccc3s2)cc1,10,0,4,2,2,4110
Fc1ccc(Br)cc1C1C=C(c2ccc(Br)cc2)Nc2ncnn21 (stereo not given),24,-1,8,-5,-7,22136*
CS(=O)(=O)Nc1ccccc1C(=O)Nc1cc(Cl)cc(Cl)c1,6,-2,2,-2,-3,20510*
CC(C)OCC1Cn2c(nc3c2c(=O)n(C)c(=O)n3C)O1 (stereo not given),12,-11,0,-1,-3,4764
Nc1cc(N)nc(SCC(=O)N2CCCCC2)n1,30,8,4,-1,-3,6934
Cc1cc(Cl)c(S(=O)(=O)NCc2cccnc2)cc1OCC(=O)NC1CCCCC1,24,-2,-1,-2,-2,10975
O=C(C1CCCN(S(=O)(=O)c2ccccc2)C1)N1CCN(c2ccccc2)CC1 (stereo not given),27,-2,4,4,8,3835
COC(=O)c1ccc(Cl)c(NC(C)=O)c1,-16,1,-1,?,-5,21958*
CCC(C)c1c(O)nc(SCC(=O)N2CCOCC2)[nH]c1=O (stereo not given),32,-6,-4,-4,-7,17264*
Cc1noc(C)c1NC(=O)Nc1cccc2c1O[C@H](CN(C)S(=O)(=O)c1cn(C)cn1)[C@@H](C)CN([C@H](C)CO)C2=O,nt,-5,nt,0,-1,2924
CC(=O)NC1C(=O)N=C(SCC(=O)Nc2ccc(C(F)(F)F)cc2Cl)NC1=O (stereo not given),12,-2,1,0,-1,4167
c1ccc(Cc2nnc3sc(-c4ccncc4)nn23)cc1,1,-1,-1,-1,0,23785*
CCOC(=O)CC(=O)CSc1nc2ccccc2c(=O)n1-c1ccc(C(=O)N2CCOCC2)cc1,34,0,0,0,0,10639
CCCCn1cnc2c1c(=O)n(C)c(=O)n2C,40,-3,1,-3,-7,23846*
Cc1ccc(C2(c3noc(CN4CCC(c5ccncc5)CC4)n3)CCCC2)cc1,-10,-1,-5,0,-7,2666
SMILES,DUSP3 inh,Anthrax LF prot,3CLpro inhibitor,BoNT-A LC inh2,BoNT-F LC inh,Autofluor counter
C=CCc1ccccc1OCCn1ccnc1,2,6,0,-2,-8,10388
CSc1nncn1/N=C/c1ccc2c(c1)OCO2,-3,-2,-2,-4,-6,23493*
CC(C)CNC(=O)c1ccccc1NC(=O)CN(c1ccc2c(c1)OCCO2)S(C)(=O)=O,-1,-4,-2,0,-1,8978
CNC(=S)N/N=C1\C(=O)c2cccc3cccc1c23,8,6,5,-20,-414,17615*
CCOc1ccc(-c2csc(C3COc4ccccc4O3)n2)cc1 (stereo not given),nt,0,0,1,-3,23266*
CCOC(=O)C(CC)n1cnc2c(nnn2-c2cccc(OC)c2)c1=O (stereo not given),53*,-4,-9,-3,-7,3847
CSc1ccc(C(=O)C2CCCN(C(=O)CCc3cnn(C)c3)C2)cc1 (stereo not given),50*,5,-2,0,2,5537
O=C(NCc1ccccc1F)C1CCCN1S(=O)(=O)c1ccc(F)cc1 (stereo not given),59*,3,3,3,16,3073
CCc1ccc(CN2CCCC(CCC(=O)N3CCN(c4ccccn4)CC3)C2)o1 (stereo not given),35,4,-2,2,-4,4657
O=C(NC1CC1)c1cccc2c1C(=O)c1ccc(N3CCC(Cc4ccccc4)CC3)cc1S2(=O)=O,nt,16,nt,11,16,4605
CN(C)S(=O)(=O)c1ccc(S(=O)(=O)NCc2ccc3c(c2)OCO3)cc1,11,2,0,4,38*,2948
O=c1c2ccccc2cnn1-c1ccc2ccccc2c1,23,-2,5,-9,-10,23123*
Nc1nnnn1/N=C/c1ccc(O)cc1,11,2,3,0,0,9263
CC(C)Cc1cc(C(=O)N2N=C(C(F)F)CC2(O)C(F)F)c2ccccc2n1 (stereo not given),9,0,1,-10,-12,22633*
CCSc1nnc(-c2cc(Br)ccc2N)c(=O)[nH]1,6,1,1,1,-3,2107
Cc1cc(=O)n2nc(N3CCC(C(=O)NCCc4ccc(Cl)cc4)CC3)sc2n1,21,5,0,2,-2,6133
CCCN1CCN(CCCNC(=O)C(CC)n2nc(C)n3c(cc4occc43)c2=O)CC1 (stereo not given),1,-3,-4,1,1,5206
CCOc1ccc(OCCSc2ccc(S(=O)(=O)N3CCN(C)CC3)cn2)cc1,nt,-3,nt,-1,-13,4244
C=CCOC(=O)c1sc(NC(=O)c2ccco2)nc1C,15,0,-1,3,3,19408*
O=C1NC(=O)C2(Cc3ccccc3N3CCCC32)C(=O)N1c1ccccc1 (stereo not given),10,-1,-1,1,-5,3927
COc1ccc(CC(=O)NCc2ccc(Cl)cc2)cc1S(=O)(=O)N1CCOCC1,nt,?,nt,?,?,5080
Cc1cc(C)cc(C(=O)Nn2cnnc2)c1,30,-10,3,-4,-13,4021
